This passage reports Potency results from PubChem BioAssay (Tox21).

Structures are written as SMILES. Several values for one entry are separate records, joined by “and”; a condition that tells them apart may be missing. Equal entries are not always repeated. Results filed as inconclusive are left out. Activity calls are given as the source filed them. Unless noted, the call rests on the fitted dose curve; in most records, active means well fitted curve in the direction sought with a large enough effect in the repeat runs; inconclusive means weak or mixed curves; inactive means no such curve, though single readings can be large; an effect the other way counts as inactive or inconclusive.

A short description of test [1]: qHTS assay to identify small molecule antagonists of the estrogen receptor alpha (ER-alpha) signaling pathway using the BG1 cell line in the presence of 0.1 nM 17-beta-estradiol - cell viability counter screen (AID 1259241). Further: nearly all actives have a fitted effect of over 40% in size. Further: potency means the concentration at half of the fitted maximal effect. Put shortly:
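VM7Luc4E2 cells (endogenous full-length ER-alpha, 4xERE-luciferase), cultured 5 days in charcoal-stripped serum, exposed to compounds with 0.1 nM 17beta-estradiol (final) for 22 hr at 37C. Viability read in same wells as live-cell protease fluorescence after 30 min.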
For orientation: Quantitative high-throughput screening tests each substance at several concentrations.

Test [2] in a line: qHTS assay to identify small molecule antagonists of the androgen receptor (AR) signaling pathway using the MDA cell line in the presence of 0.5 nM R1881 - cell viability counter screen (AID 1259242). Further: nearly all actives have a fitted effect of over 45% in size. Further: potency means the concentration at half of the fitted maximal effect. Put shortly:
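Human breast carcinoma MDA-kb2 cells, cultured without CO2, receive compounds alongside 0.5 nM (final) R1881 agonist. After 16 hr at 37C, viability is taken as live-cell protease signal.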

The target of test [3] is Estrogen receptor (Homo sapiens) (UniProt P03372). The experiment in a line: qHTS assay to identify small molecule antagonists of the estrogen receptor alpha (ER-alpha) signaling pathway using the BG1 cell line in the presence of 0.1 nM 17-beta-estradiol (AID 1259244). Further: nearly all actives have a fitted effect of over 50% in size. Put shortly: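 Seeding of stripped-serum-adapted VM7Luc4E2 cells, 24 h attachment, compound transfer, then 0.1 nM final 17beta-estradiol; after 22 h incubation, ONE-Glo reagent and luminescence reading.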
Chain of Estrogen receptor (Homo sapiens) (P03372 whole entry, looked up): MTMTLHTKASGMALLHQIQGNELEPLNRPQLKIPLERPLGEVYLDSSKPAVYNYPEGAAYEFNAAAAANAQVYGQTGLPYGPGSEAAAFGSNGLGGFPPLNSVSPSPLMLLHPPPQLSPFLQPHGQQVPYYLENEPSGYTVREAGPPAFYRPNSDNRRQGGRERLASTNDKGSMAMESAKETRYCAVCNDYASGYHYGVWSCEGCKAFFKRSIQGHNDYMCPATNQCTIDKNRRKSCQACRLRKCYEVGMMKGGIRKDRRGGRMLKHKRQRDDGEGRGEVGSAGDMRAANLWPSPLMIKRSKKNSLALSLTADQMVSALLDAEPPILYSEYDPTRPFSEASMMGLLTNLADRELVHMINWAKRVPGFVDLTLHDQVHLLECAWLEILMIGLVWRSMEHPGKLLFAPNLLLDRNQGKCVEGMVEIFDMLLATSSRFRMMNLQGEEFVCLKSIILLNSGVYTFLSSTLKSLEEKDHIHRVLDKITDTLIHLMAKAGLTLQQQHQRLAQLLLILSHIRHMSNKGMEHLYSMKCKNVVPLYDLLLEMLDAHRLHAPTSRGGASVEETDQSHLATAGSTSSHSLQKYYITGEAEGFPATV

Test [4] can be described thus: qHTS assay to identify small molecule HDAC inhibitors (AID 1259364).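 Further: wild-type HCT-116 cells with endogenous class I/II HDAC activity; top concentration of the series differs between compounds; nearly all actives have a fitted effect of over 45% in size.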 In short, it runs like this:
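After a 2 hr compound incubation (37C, 5% CO2), HCT-116 cells seeded at 1,500/well the day before received HDAC-Glo reagent; signal read as luminescence after 30 min at room temperature.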

A short description of test [5]: qHTS assay to identify small molecule HDAC inhibitors - cell viability counter screen (AID 1259365). Further: nearly all actives have a fitted effect of over 50% in size. Further: potency means the concentration at half of the fitted maximal effect. Put shortly:
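Wild-type HCT-116 cells, 1,500/well, cultured overnight, then compound-treated 2 h at 37 C. Viability measured as ATP luminescence with CellTiter-Glo after 30 min at room temperature.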

The nature of test [6]: qHTS assay to identify small molecule agonists of the sonic hedgehog signaling (Shh) pathway - cell viability counter screen (AID 1259366). Further: nearly all actives have a fitted effect of over 50% in size. Further: potency means the concentration at half of the fitted maximal effect. Put shortly: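 NIH/3T3-derived Gli1-Luc reporter cells, 2,000 per well, received compound after 4 h and were treated about 23 h at 37C. Viability measured in the same wells by CellTiter-Fluor fluorescence after 1 h.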
The nature of test [7]: qHTS assay to identify small molecule antagonists of the sonic hedgehog signaling (Shh) pathway - cell viability counter screen (AID 1259367). Further: nearly all actives have a fitted effect of over 55% in size. Further: potency means the concentration at half of the fitted maximal effect. Put shortly: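 Tox21 library chemicals were tested on a Gli1-Luc NIH/3T3 clone (2,000 cells/well) stimulated by conditioned medium; viability was quantified as fluorescence from CellTiter-Fluor reagent added at 23 hr.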
Test [8] in a line: qHTS assay to identify small molecule agonists of the sonic hedgehog signaling (Shh) pathway (AID 1259368; calls by dose curve;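 further: NIH/3T3-derived 3T3Gli1-Luc cells carrying a stable Gli1-driven firefly luciferase reporter; series mostly up to about 92 µM; nearly all actives have a fitted effect of over 15% in size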). Put shortly:
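Stable NIH/3T3 Gli1-Luc reporter clone; 24 hr cpd exposure after a 4 hr settling period; luminescence endpoint.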

A short description of test [9]: qHTS assay to identify small molecule antagonists of the sonic hedgehog signaling (Shh) pathway (AID 1259369; calls by dose curve; further: nearly all actives have a fitted effect of over 45% in size; further: potency means the concentration at half of the fitted maximal effect). In short, it runs like this:
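Gli1 transcriptional reporter (firefly Luc) in NIH/3T3 background, conditioned-medium activated. 24hr exposure, luminescence endpoint.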

The nature of test [10]: qHTS assay to identify small molecule agonists of the androgen receptor (AR) signaling pathway in the presence of an antagonist - cell viability counter screen (AID 1259379). Further: nearly all actives have a fitted effect of over 25% in size. Further: potency means the concentration at half of the fitted maximal effect. In short, it runs like this:
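Counter screen for cell viability run in parallel with the AR agonist-mode luciferase assay. MDA-kb2 cells were co-treated with nilutamide (3.0uM final) and compounds, then incubated 16 hr at 37C, and CellTiter-Fluor fluorescence was measured.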

Test [11] is described as follows: qHTS assay to identify small molecule agonists of the estrogen receptor beta (ER-beta) signaling pathway - cell viability counter screen (AID 1259380). Further: nearly all actives have a fitted effect of over 30% in size. Further: potency means the concentration at half of the fitted maximal effect. In short, it runs like this:
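In this qHTS counter screen, HEK293T cells carrying an ER-beta/UAS beta-lactamase reporter, grown in 2% charcoal-stripped FBS, received compound for 16 hr; ATP-based CellTiter-Glo luminescence was then read after 30 min at room temperature.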

Test [12] is described as follows: qHTS assay to identify small molecule antagonists of the estrogen receptor beta (ER-beta) signaling pathway - cell viability counter screen (AID 1259382). Further: nearly all actives have a fitted effect of over 55% in size. Further: potency means the concentration at half of the fitted maximal effect. In short, it runs like this:
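HEK293T ER-beta-UAS-bla, 2% charcoal-stripped FBS; compounds + 1nM E2 16 hr 37C; CellTiter-Glo luminescence, 30 min RT.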

Test [13] deals with Estrogen receptor (Homo sapiens) (UniProt P03372). The experiment in a line: qHTS assay to identify small molecule agonists of the estrogen receptor alpha (ER-alpha) signaling pathway in the presence of an antagonist (AID 1259383; calls by dose curve; further: top concentration of the series differs between compounds; nearly all actives have a fitted effect of over 15% in size). In short, it runs like this:
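ER-alpha agonism measured under antagonist challenge: 10.0nM ICI-182,780 (final) plus compound, 15 concentrations, 22hr, VM7Luc4E2 ERE-luciferase cells. Read by luminescence.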

A short description of test [14]: qHTS assay to identify small molecule agonists or antagonists of the thyroid stimulating hormone receptor (TSHR) signaling pathway - wild type cell line counter screen (AID 1259384; calls by dose curve). In short, it runs like this:
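Wild-type Hek293 cells, 800/well, 18 h at 37C, then compound with Ro20-1724 for 30 min RT. cAMP by HTRF (cAMP-d2/anti-cAMP cryptate), 1 h RT, fluorescence read. 15 concentrations, triplicates.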

For test [15], the target named is Thyrotropin receptor (Homo sapiens) (UniProt P16473). Nature of the test: qHTS assay to identify small molecule antagonists of the thyroid stimulating hormone receptor (TSHR) signaling pathway (AID 1259385; calls by dose curve; further: nearly all actives have a fitted effect of over 20% in size; further: potency means the concentration at half of the fitted maximal effect). In short, it runs like this: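 TSHR-HEK293 cells (800/well) plated 18 h, then compounds with Ro20-1724 and TSH at 1.5 ng/mL final, 30 min at room temperature. cAMP quantified by HTRF (cAMP-d2/anti-cAMP-cryptate, 1 h); 15 concentrations in triplicate.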
Chain of Thyrotropin receptor (Homo sapiens) (P16473 whole entry, looked up): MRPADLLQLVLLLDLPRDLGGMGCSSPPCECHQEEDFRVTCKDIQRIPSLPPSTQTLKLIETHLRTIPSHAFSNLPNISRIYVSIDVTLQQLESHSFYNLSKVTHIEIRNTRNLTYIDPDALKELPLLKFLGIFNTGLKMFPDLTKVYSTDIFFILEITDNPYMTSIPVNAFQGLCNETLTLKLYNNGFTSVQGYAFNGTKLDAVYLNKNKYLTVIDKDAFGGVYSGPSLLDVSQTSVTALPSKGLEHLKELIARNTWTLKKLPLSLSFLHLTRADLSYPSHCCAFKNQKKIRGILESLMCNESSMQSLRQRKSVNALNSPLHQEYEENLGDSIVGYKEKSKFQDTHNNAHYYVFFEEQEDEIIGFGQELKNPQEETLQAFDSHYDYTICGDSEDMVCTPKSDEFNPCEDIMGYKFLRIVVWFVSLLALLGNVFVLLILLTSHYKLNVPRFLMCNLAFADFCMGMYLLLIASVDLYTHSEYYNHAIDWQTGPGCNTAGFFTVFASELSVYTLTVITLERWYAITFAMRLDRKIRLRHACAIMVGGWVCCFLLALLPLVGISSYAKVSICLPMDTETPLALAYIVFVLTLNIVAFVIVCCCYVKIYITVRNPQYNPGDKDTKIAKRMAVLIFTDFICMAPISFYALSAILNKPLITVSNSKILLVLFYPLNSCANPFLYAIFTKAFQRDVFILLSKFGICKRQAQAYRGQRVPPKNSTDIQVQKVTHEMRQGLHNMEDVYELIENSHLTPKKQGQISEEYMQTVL

A short description of test [16]: qHTS assay to identify small molecule agonists of the estrogen receptor alpha (ER-alpha) signaling pathway in the presence of an antagonist - cell viability counter screen (AID 1259386). Further: nearly all actives have a fitted effect of over 30% in size. Further: potency means the concentration at half of the fitted maximal effect. Put shortly: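 Steps: 5-day stripped-FBS culture; seed and incubate 24hr; add ICI-182,780 (10.0nM final); pin 15-point compound titration; incubate 22hr at 37C; add CellTiter-Fluor at 21hr; read fluorescence.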

Test [17] concerns the target Estrogen receptor beta (Homo sapiens) (UniProt Q92731). The experiment in a line: qHTS assay to identify small molecule agonists of the estrogen receptor beta (ER-beta) signaling pathway (AID 1259377; active means well fitted activation curve with a large enough effect in the signal ratio in the repeat runs, not every such curve was filed as active; the % refers to the signal ratio). Put shortly:
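ER-beta-UAS-bla HEK293T cells in medium with 2% charcoal-stripped FBS were exposed to compounds for 16 h at 37C. Beta-lactamase reporter activity was read as fluorescence after 2 h with LiveBLAzer B/G FRET substrate at room temperature.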

Test [18] shares this target. The experiment in a line: qHTS assay to identify small molecule antagonists of the estrogen receptor beta (ER-beta) signaling pathway (AID 1259378; active means well fitted inhibition curve with a large enough effect in the signal ratio in the repeat runs, not every such curve was filed as active; the % refers to the signal ratio). Put shortly: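 ER-beta-UAS-bla HEK293T cells in 2% charcoal-stripped FBS medium treated with compound plus 1nM final 17-beta-estradiol for 16 hr at 37C. Beta-lactamase reporter read by FRET substrate fluorescence after 2 hours at room temperature.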

Chain of Estrogen receptor beta (Homo sapiens) (Q92731 whole entry, looked up): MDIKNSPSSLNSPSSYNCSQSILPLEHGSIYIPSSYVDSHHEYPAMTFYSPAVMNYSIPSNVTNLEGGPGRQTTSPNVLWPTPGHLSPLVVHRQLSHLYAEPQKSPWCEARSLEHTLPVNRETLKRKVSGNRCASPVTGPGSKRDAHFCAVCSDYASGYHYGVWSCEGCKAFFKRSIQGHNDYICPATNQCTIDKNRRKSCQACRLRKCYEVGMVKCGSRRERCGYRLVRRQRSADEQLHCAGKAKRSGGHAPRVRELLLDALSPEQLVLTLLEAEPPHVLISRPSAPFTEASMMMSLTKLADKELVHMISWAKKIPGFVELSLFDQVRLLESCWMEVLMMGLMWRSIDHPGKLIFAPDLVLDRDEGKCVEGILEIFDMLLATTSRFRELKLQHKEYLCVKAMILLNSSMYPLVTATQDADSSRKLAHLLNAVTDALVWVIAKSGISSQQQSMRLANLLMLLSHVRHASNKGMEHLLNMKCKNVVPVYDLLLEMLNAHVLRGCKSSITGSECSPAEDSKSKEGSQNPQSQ

As to `CC(=O)[O][Sn]([c]1ccccc1)([c]1ccccc1)[c]1ccccc1`, the Potency is 545 nM (active) in [1]; 306 nM (active) in [2]; 54500 nM (active) in test [5]; 54.5 nM (active) in test [6]; 109 nM (active) in [7]; 54.5 nM (active) in test [9]. For the same compound, the Potency in [10] is 770 nM (active); in [11], 137 nM (active); in test [12] it was 137 nM (active); in test [15], 19.3 µM (active); in [16] it was 8630 nM (active). For the same compound, the Potency result in test [3], in test [4], in test [8], in test [13] and in test [14] was “inactive” throughout.
Regarding `Clc1ccc(C(c2ccc(Cl)cc2)C(Cl)Cl)cc1`, the Potency entry in test [1], in test [2], in test [3], in test [4], in test [5] and in [6] was “inactive” in each case. The Potency entry in test [7], in test [13], in test [14] and in [16] was “inactive” throughout. Also, the Potency was 34400 nM (active) in test [9]; 54500 nM (active) in [11]; 62.1 µM (active) and 61.1 µM (active) in test [15].
For `CC(C)(C)c1ccc(OP(=O)(Oc2ccccc2)Oc2ccccc2)cc1`, the Potency entry in [1], in [2], in test [3], in test [4], in test [5] and in test [6] was “inactive” in each case. The Potency entry in test [7], in test [17], in test [10], in [13] and in [16] was “inactive” in each case.
Consider `CN1[C@@H]2CC[C@H]1CC(O)C2` (stereo not given in full), for which the Potency result in [1], in test [2], in test [3], in test [4], in test [5] and in [6] was “inactive” throughout. The Potency entry in test [7], in [8], in test [9], in [17], in [10] and in test [11] was “inactive” throughout. The Potency result in test [12], in [13] and in [16] was “inactive” throughout.
For the compound `CC(C)Br`, the Potency result in test [1], in [2], in test [3], in [4], in test [5] and in test [6] was “inactive” throughout. In addition, the Potency result in [7], in test [8], in test [9], in [17], in test [10] and in test [12] was “inactive” each time. Besides, the Potency entry in test [13], in test [14], in test [15] and in [16] was “inactive” throughout.
As to `Clc1ccc(C2(Cn3cncn3)OCCO2)c(Cl)c1`, the Potency entry in test [1], in test [2], in test [3], in [4], in [5] and in test [6] was “inactive” in each case. Further, the Potency entry in test [7], in [8], in test [9], in [17], in [18] and in [10] was “inactive” in each case. For the same compound, the Potency result in [11], in test [12], in [13], in test [14], in [15] and in test [16] was “inactive” each time.
Take `C=CCBr`: the Potency result in test [1], in [2], in [3], in [4], in test [5] and in test [6] was “inactive” in each case. In addition, the Potency entry in [7], in test [8], in [9], in test [10], in test [11] and in test [12] was “inactive” throughout. In addition, the Potency entry in [13], in test [14], in test [15] and in test [16] was “inactive” throughout.
Turning to `CC(C)C(Br)C(=O)NC(N)=O` (stereo not given), the Potency entry in test [1], in test [2], in test [3], in test [4], in test [5] and in test [6] was “inactive” throughout. Further, the Potency entry in test [7], in test [9], in test [17], in test [18], in test [11] and in test [12] was “inactive” each time. Further, the Potency entry in [13], in test [14], in test [15] and in [16] was “inactive” each time.
Take `CCC1(CC)C(=O)N=C(O)NC1=O`: the Potency entry in test [1], in test [2], in test [3], in [4], in [5] and in test [6] was “inactive” in each case. The Potency result in test [7], in [8], in test [17], in test [10], in test [11] and in test [12] was “inactive” in each case. For the same compound, the Potency entry in test [13] and in test [16] was “inactive” each time.
